Reference: PubChem BioAssay AID720513 (Broad Institute, 2013)
About 480 (23%) of roughly 2,100 compounds were called active. Inconclusive results (about 5%) are left out. These entries were drawn from the full list. Potency and affinity values are given separately. Values without a mark were called inactive.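 Rule for the calls: active = fitted curve reaches 40% activation at or below the top valid concentration, in every replicate test; inconclusive = replicate tests disagree on the call; inactive = the rest, including activity in the opposite direction.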

Experiment: PGC1a acetylation increase, cellular AlphaLISA – cell-based, cherry-picked samples, set 6, dose response (AID 720513);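 note: cells made to overexpress flag tagged PGC1a plus GCN5 acetyltransferase by viral infection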
Details: U2OS PGC1a acetylation AlphaLISA, overnight, 0 = neutral, -100 = inhibitor control; series mostly up to 19.5 µM; activation (acetylation increase): at the top concentration

Point of comparison: CN(C)C(=O)C[C@H]1C[C@@H]2c3cc(NC(=O)C4CCOCC4)ccc3O[C@@H]2[C@H](CO)O1, “activation (acetylation increase)” value 30.3%. Against it:
- CCNC(=O)C1(C)CCCN1Cc1ccccc1Cl (configuration not stated) — higher, 44.3%
- N#CC(C#N)=c1ccc2c(c1)NC1(CCCCC1)N=2 — lower, -10.6%
- O=C(c1ccco1)N(Cc1ccc([N+](=O)[O-])cc1)c1ccc(Br)cc1 — higher, 32.8%
- C#CCN(C[C@@H]1[C@@H](OC(=O)NCC2CCCCC2)[C@@H](OC(=O)NCC2CCCCC2)Cn2c(=O)ccc(=O)n21)S(=O)(=O)c1ccc(C)cc1 — lower, -98.4%
- COc1ccc(OCCCC(=O)OCC(=O)Nc2c(C)nn(-c3ccccc3)c2C)cc1 — lower, -6.1%
- O=C(C[C@@H]1C=C[C@@H](NC(=O)Nc2ccc(C(F)(F)F)cc2)[C@H](CO)O1)NCc1ccccn1 — lower, -16.3%
- C[C@@H]1CN([C@@H](C)CO)C(=O)CCCn2nncc2CO[C@@H]1CN(C)C(=O)NC1CCCCC1 — lower, 3.28%
- Cc1cc(C)c(C(=O)/C=C/c2ccc(C(C)C)cc2)c(=O)[nH]1 — lower, -29.3%
- C[C@H]1CN([C@@H](C)CO)S(=O)(=O)c2ccc(C3=CCCC3)cc2O[C@H]1CN(C)Cc1cncnc1 — lower, 11.6%
- O=S(=O)(Nc1cc(Sc2ncn[nH]2)c(O)c2ccccc12)c1ccccc1 — lower, -96.2%
- COc1ccc(NC(=O)N[C@@H]2CC[C@H](CCn3cc(-c4ccccc4F)nn3)O[C@@H]2CO)cc1 — higher, 34%
- O=C(Cn1ncc(Cl)c(Cl)c1=O)N1CCN(S(=O)(=O)c2ccc3ccccc3c2)CC1 — lower, -94.6%
- O=C(Cn1ncc(Cl)c(Cl)c1=O)c1ccc(Cl)cc1 — lower, -107%
- Cc1ccc(NC(=O)Cn2ncc(Cl)c(Cl)c2=O)cc1S(=O)(=O)N1CCCCC1 — lower, -92.6%
- O=C(Cn1ncc(Cl)c(Cl)c1=O)c1ccc2c(c1)OCCO2 — lower, -78.9%
- C[C@H](CO)N1C[C@H](C)[C@@H](CN(C)Cc2cccnc2)Oc2cc(C#CC3CCCCC3)ccc2S1(=O)=O — lower, -75.6%
- Cc1noc(C)c1NC(=O)N(C)C[C@@H]1Oc2ccc(NS(=O)(=O)c3cn(C)cn3)cc2C(=O)N([C@@H](C)CO)C[C@@H]1C — lower, 8.74%
- CN=C1c2cc3cc(OC)ccc3n2CCN1Cc1ccccc1 — higher, 42.6%
- Cc1cc(N2CCN(C)CC2)nc(=S)[nH]1 — lower, -14.8%
- COc1cc(OC)cc(C(=O)N[C@H](C(=O)OCC(=O)NC(=O)NC(C)(C)C)C(C)C)c1 — lower, -10.6%
- OC[C@H]1[C@@H](c2ccc(C#CC3CCCC3)cc2)[C@@H]2CN(CCC(F)(F)F)CCCCN12 — lower, -96.1%
- NC(=O)c1oc2ccccc2c1NC(=O)C1CC(=O)N(c2ccccc2)C1 (configuration not stated) — higher, 42.6%
- CN(C)C(=O)C[C@H]1CC[C@@H](NC(=O)C2CCC2)[C@H](CO)O1 — lower, -23.8%
- COCCOc1ccc(C(F)(F)F)cc1NC(=O)CN1C(=O)NC2(CCCc3ccccc32)C1=O (configuration not stated) — lower, -4.64%
- CCOC(=O)c1[nH]c2ccc(OC)cc2c1NC(=O)c1ccc2c(c1)OCO2 — lower, -3.22%
- CCOC(=O)c1[nH]c(C)c(C(=O)Nc2cc(Cl)ccc2C)c1C — lower, -1.9%
- O=c1c2c(nc3c(-c4ccc(Cl)cc4)c[nH]n13)CCCC2 — lower, -8.3%
- CC(C)(O)c1cc(=O)sc2nc3ccccc3n12 — lower, 12.9%
- O=C(NC1CCCC1)C(c1ccncc1)N(Cc1ccccc1F)C(=O)c1csnn1 (configuration not stated) — lower, -10.3%
- O=C(NC1CCCC1)C(c1ccccc1)N(Cc1ccc(F)cc1)C(=O)c1csnn1 (configuration not stated) — lower, 22.9%
- C[C@@H]1CN([C@H](C)CO)C(=O)c2cccc(NC(=O)Nc3cccc4ccccc34)c2O[C@H]1CN(C)S(C)(=O)=O — lower, 6.73%
- C[C@@H]1CN([C@@H](C)CO)C(=O)CCCn2cc(nn2)CO[C@H]1CN(C)C(=O)Cc1ccccc1 — lower, 8.97%
- CC(=O)N(C)C[C@H]1Oc2ncc(C#CCc3ccccc3)cc2C(=O)N([C@@H](C)CO)C[C@H]1C — lower, 5.97%
- CCn1c(=N)n(CC(=O)c2ccc(OC)c(OC)c2)c2ccccc21 — lower, 5.92%
- CC(=O)Oc1ccc(-c2csnn2)cc1 — lower, 0.471%
- CCCNC(=O)CN(C)C(=O)c1n[nH]c2ccccc12 — lower, 18.4%
- O=c1[nH]c(=O)c2[nH]c(=S)[nH]c2[nH]1 — lower, -1.47%
- CC(C)c1ccc(NC(=O)c2n[nH]c(=O)c3ccccc23)cc1 — lower, 1.85%
- COc1ccc2nc3cc(Cl)ccc3c(Nc3cc(CN4CCCC4)c(O)c(CN4CCCC4)c3)c2n1 — lower, -57.3%
- Cc1noc(C)c1NC(=O)Nc1ccc2c(c1)C(=O)N([C@H](C)CO)C[C@@H](C)[C@@H](CN(C)S(=O)(=O)c1ccc(F)cc1)OCCCC[C@@H](C)O2 — higher, 34.8%
- CCCCC(=O)NCCc1cc2c(OC)ccc(OC)c2[nH]c1=O — lower, 20.3%
- COc1cc2[nH]c(=O)n(CCCC(=O)NCCc3ccccc3)c(=O)c2cc1OC — lower, -2.35%
- COc1cccc(NC(=O)CN(C)C(=O)CNC(=O)c2ccccc2F)c1 — lower, 2.56%
- CCCN(C)C[C@H]1Oc2cc(C#C[C@@H](C)O)ccc2S(=O)(=O)N([C@@H](C)CO)C[C@H]1C — lower, -11.5%
- CCn1cc([N+](=O)[O-])c(C(=O)NCc2ccc3c(c2)OCO3)n1 — lower, -0.458%
- Cc1ccc(CNC(=O)CCS(=O)(=O)c2cc3c(cc2Cl)NC(=O)CO3)cc1 — lower, 18%
- COC(=O)c1ccccc1N(C)S(=O)(=O)c1cc2c(cc1C)OCC(=O)N2 — lower, -12.3%
- COc1ccc(C2c3c(-c4ccccc4O)n[nH]c3C(=O)N2CCc2ccc(OC)c(OC)c2)cc1 (configuration not stated) — lower, 4.33%
- C#CCN(C[C@@H]1[C@@H](OC(=O)NCc2ccccc2F)[C@@H](OC(=O)NCc2ccccc2F)Cn2c(=O)ccc(=O)n21)S(=O)(=O)c1ccc(C)cc1 — lower, -98.8%
- COc1ccc2c(c1)c(CC(=O)OCC(N)=O)c(C)n2C(=O)c1ccc(Cl)cc1 — higher, 31.9%
- COc1ccc([N+](=O)[O-])c(S(=O)(=O)c2ccc(Cl)cc2)n1 — lower, -85.4%
- C[C@H](NC(=O)C[C@H]1C[C@@H]2c3cc(NC(=O)Nc4ccc(C(F)(F)F)cc4)ccc3O[C@@H]2[C@@H](CO)O1)c1ccccc1 — lower, -4.02%
- N#Cc1cccc(C#N)c1NCC1CCCO1 (configuration not stated) — lower, 13.6%
- COCC#Cc1cnc2c(c1)C(=O)N([C@H](C)CO)C[C@@H](C)[C@@H](CN(C)C(=O)c1cccnc1)O2 — lower, 4.29%

In the case of N#C[C@@H]1[C@H](c2ccccc2C2=CCCCC2)[C@H](CO)N1C(=O)Cc1ccncc1, the “activation (acetylation increase)” value is reported as 4.27% [at 21 µM].

In the case of Cn1nnnc1SCC(=O)NCc1cccc(C(=O)O)c1, the “activation (acetylation increase)” value is reported as -38.1% [at 10 µM].
